Out of some 12,000 compounds screened, about 45 (0.4%) were called active. No stated cut-off is given here; in the data, active means inhibition mostly above about 83% (no sharp cut-off); inactive means mostly below about 52%. The sample as a whole holds a higher share of actives than the screen did.

Assay [1] can be described thus: BmaI1 acyl-homoserine lactone synthase inhibition – biochemical, fluorescence intensity, with counterscreen (AID 720554). The note with it: BmaI1 enzyme assay, measured here: counterscreen fluorescence % control, concentration not given here.
For assay [2], the system named is acyl-homoserine lactone synthase BmaI1 (Burkholderia mallei ATCC 23344). The assay is described as above. The note with it: BmaI1 enzyme assay, stronger effect = higher value, concentration not given here.

One may read the inhibition as the relative decrease from the control value, in per cent. For `FC(F)(F)c1cnc(NNC(=S)NCC2CCCO2)c(Cl)c1` (stereo unspecified), the inhibition is -1% in assay [1] and 51.5% (inactive) in assay [2].

In the case of `CCCCN1C(=O)CC(C(=O)O)C1c1ccc(OC)cc1` (stereo unspecified), the inhibition was 3% in assay [1] and -3.5% (inactive) in assay [2].

Consider `N[C@@H](C(=O)N[C@@H]1C(=O)N2C(C(=O)O)=C(Cl)CS[C@H]12)c1ccccc1`, for which the inhibition was 4.5% in assay [1] and 5% (inactive) in assay [2].

As for `Cc1c(CN2CC=C(c3ccccc3)CC2)c(=O)n(-c2ccccc2)n1C`, the inhibition in assay [1] is -2.5%; in assay [2], 9% (inactive).

`COc1cccc(-n2c(SC3CCOC3=O)nc3ccccc3c2=O)c1` (stereo unspecified): the figures for the inhibition in assay [1] and in assay [2] were 13.5% and 14.5% (inactive), respectively.

`Cc1cc(C)nc(SC2=C(Nc3ccc(O)cc3)C(=O)N(Cc3ccccc3)C2=O)n1`: the inhibition was 26.5% in assay [1] and 86.5% (active) in assay [2].

As for `Cc1sc2ncnc(N)c2c1C`, the results for the inhibition in assay [1] and in assay [2] were 9.5% and 89.5% (active), respectively.

For the compound `CC(=O)Nc1ccc(/C=N/n2cc(-c3ccccc3)[nH]c2=S)cc1`, the inhibition in assay [1] is 13.5%; in assay [2], 90% (active).

Regarding `COc1ccccc1NC(=O)c1ccc(NC(=O)COC(=O)C2CCCO2)cc1` (stereo unspecified), the inhibition in assay [1] is -4.5%; in assay [2], -1.5% (inactive).

For the compound `CN1/C(=C2\C=NN(C)P2(=S)N2CCCC2)C(C)(C)c2ccccc21` (stereo unspecified), the values for the inhibition in assay [1] and in assay [2] were 10% and 15% (inactive), respectively.

As to `Cn1c(=S)[nH]c2ccccc21`, the inhibition in assay [1] is 5%; in assay [2], 51.5% (inactive).

As to `CCN(C(=O)C(C)Sc1nc(C)cs1)c1ccccc1` (stereo unspecified), the inhibition in assay [1] is 3.5%; in assay [2], 14.5% (inactive).

Turning to `Cn1c(-c2ccco2)n[nH]c1=S`, the inhibition in assay [1] is 80%; in assay [2] it was 96.5% (inactive).

Turning to `COc1ccc(NC(=O)COC(=O)C23CCC(=O)N2c2ccccc2S3)cc1` (stereo unspecified), the inhibition is 5% in assay [1] and -0.5% (inactive) in assay [2].

On to `CNC(=O)c1sc(CN2C(=O)c3ccccc3S2(=O)=O)nc1C`, for which the inhibition is -7% in assay [1] and 91% (active) in assay [2].

On to `CCn1c(-c2ccccc2)c(C(=O)CN2CCN(C)CC2)c2ccccc21`, for which the inhibition in assay [1] was 2.5%; in assay [2] it was 38% (inactive).

On to `CC(Sc1ccccc1F)C(=O)Nc1ccc(S(N)(=O)=O)cc1` (stereo unspecified), for which the inhibition in assay [1] is 1%; in assay [2], 9.5% (inactive).

`Cc1nn(-c2ccccc2)c2c1CC(C#N)(c1ccccn1)C1CCCN21` (stereo unspecified): the inhibition in assay [1] is 3%; in assay [2] it was 10% (inactive).

As for `COC(=O)c1cnc(N)s1`, the inhibition is 5% in assay [1] and 17% (inactive) in assay [2].

As for `Cc1csc(C(C#N)C(=O)CSc2ccc3c(c2)OCCO3)n1` (stereo unspecified), the inhibition was 0% in assay [1] and 16% (inactive) in assay [2].

On to `COc1ccccc1NC1CC(=O)N(c2cccc(Cl)c2)C1=O` (stereo unspecified), for which the figures for the inhibition in assay [1] and in assay [2] were 10.5% and 17.5% (inactive), respectively.

In the case of `O=C(COC(=O)/C=C/c1ccco1)Nc1cccc(C(F)(F)F)c1`, the inhibition was -1% in assay [1] and 0.5% (inactive) in assay [2].

`COc1ccc(Br)cc1CN(C)CN1C(=O)C2CC=CCC2C1=O` (stereo unspecified): the figures for the inhibition in assay [1] and in assay [2] were 10.5% and 3.5% (inactive), respectively.

Take `CCn1c(CCC(=O)Nc2ccc(N3CCOCC3)cc2)nc2cc(S(=O)(=O)N(C)C)ccc21`: the inhibition in assay [1] is -2.5%; in assay [2] it was 21% (inactive).

As for `O=C1c2ccccc2S(=O)(=O)N1Cc1cc(=O)[nH]c(=O)[nH]1`, the inhibition in assay [1] is -2.5%; in assay [2], -1% (inactive).

With `O=C1N=c2ccccc2=C1c1sc(N2CCCCC2)nc1O`, the inhibition in assay [1] was 8.5%; in assay [2], 91.5% (active).

As to `O=C(COc1ncnc2ccc(Br)cc12)N1CCCCC1`, the inhibition in assay [1] is 4.5%; in assay [2], 4.5% (inactive).

For the compound `CC(Sc1nnnn1-c1ccc(O)cc1)C(=O)c1ccccc1` (stereo unspecified), the values for the inhibition in assay [1] and in assay [2] were 2.5% and 8.5% (inactive), respectively.

For the compound `NC(=O)C1CCN(Cc2cc(=O)oc3cc(O)ccc23)CC1`, the inhibition is -4.5% in assay [1] and 5.5% (inactive) in assay [2].

With `COc1cccc(N=C2NNC(C)=C(C(=O)N(C)C)S2)c1`, the inhibition is 13.5% in assay [1] and 88.5% (active) in assay [2].

As for `CCc1ccc(C2=Nn3c(nnc3-c3cccc(S(=O)(=O)N(CC)CC)c3)SC2)cc1`, the inhibition in assay [1] was 3%; in assay [2], 21% (inactive).

Turning to `CCN(CC)S(=O)(=O)c1ccc2c(c1)CCCN2`, the inhibition in assay [1] is -4%; in assay [2], 18% (inactive).

As to `CC(C)Sc1nc2ccccc2n1CN1CCN(c2ccccn2)CC1`, the inhibition in assay [1] was 3%; in assay [2] it was 9% (inactive).

As for `O=C(CCSc1ccc(Cl)cc1)Nc1ccccc1`, the figures for the inhibition in assay [1] and in assay [2] were 17.5% and 15% (inactive), respectively.

For `O=C1Cc2ccccc2C(=O)N1`, the inhibition in assay [1] was 7%; in assay [2], 99.5% (active).

For the compound `CCCn1c(CCC(=O)N(C)c2ccccc2)nc2cc(S(=O)(=O)N3CCCC3)ccc21`, the inhibition in assay [1] is -2.5%; in assay [2], 37% (inactive).

As to `CC(C)CNCC(=O)Nc1ccc(S(N)(=O)=O)cc1`, the inhibition in assay [1] was -1.5%; in assay [2], 6.5% (inactive).

Take `O=C(NCc1ccccc1)c1cccc(OCC(=O)N2CCOCC2)c1`: the inhibition in assay [1] is -11%; in assay [2] it was -13.5% (inactive).

As to `Nn1cc(-c2ccccc2)[nH]c1=S`, the figures for the inhibition in assay [1] and in assay [2] were 52% and 104% (inactive), respectively.

On to `O=C(Nc1ccc(N2CCCCCC2)cc1)c1ccncc1`, for which the inhibition is 26.5% in assay [1] and 62% (inactive) in assay [2].

With `CCn1c(C)nc2cc(C#N)ccc21`, the inhibition in assay [1] is 6%; in assay [2] it was 8% (inactive).

On to `O=Nc1c(O)[nH]c2c(C(F)(F)F)cccc12`, for which the inhibition is 11% in assay [1] and 13% (inactive) in assay [2].

For the compound `CCOc1ccccc1NC(=O)CSc1nc(O)cc(=O)n1C1CCCC1`, the inhibition in assay [1] was 5.5%; in assay [2], 7.5% (inactive).

With `Cc1cc(C(=O)Cn2cc(C(F)(F)F)ccc2=O)c(C)n1Cc1ccco1`, the inhibition is 1% in assay [1] and 3% (inactive) in assay [2].

As to `Cc1sc2c(c1C)C1=NS(=O)(=O)CCN1C=N2`, the inhibition is 10% in assay [1] and 88.5% (active) in assay [2].

In the case of `N#Cc1ccc(CSc2nncn2-c2ccccc2)cc1`, the inhibition in assay [1] is -2%; in assay [2], -5.5% (inactive).

On to `COC(=O)c1ccc(C(c2c(O)ccc3ccccc23)N2CCOCC2)cc1` (stereo unspecified), for which the inhibition was 11% in assay [1] and 18% (inactive) in assay [2].

Take `Cn1c(N)c(C(=O)CSc2nc3sc4c(c3c(=O)n2Cc2ccco2)CCCC4)c(=O)[nH]c1=O`: the values for the inhibition in assay [1] and in assay [2] were 5% and 12.5% (inactive), respectively.

The values are drawn from PubChem BioAssay AID720554 (ICCB-Longwood Screening Facility, Harvard Medical School, 2013).
